# About 740 (0.23%) of roughly 320,000 compounds were called active. A call without a number means that no potency is given here. About 2% were inconclusive and are not listed. Calls come from the whole dose curve; as a rule, active = well fitted activation curve with a large enough effect; inconclusive = small, poorly fitted or top-dose-only effect; inactive = no such curve, though single readings can be large or run the other way. This excerpt belongs to a sample that is enriched for actives.
# Experiment: qHTS Assay for Small Molecule Inhibitors of Mitochondrial Division or Activators of Mitochondrial Fusion; note: nearly all actives have a fitted effect of over 45% in size
# Conditions: S. cerevisiae fusion-defective mutant growth rescue, CellTiterGlo 48 h; series mostly up to 46.1 µM
# Source text: NIH Chemical Genomics Center [NCGC] NIH Molecular Libraries Probe Production centers Network [MLPCN] MLPCN Grant: MH081279-01 Assay Submitter (PI): Jodi M. Nunnari NCGC Assay Overview: The budding yeast S. cerevisiae is a powerful system to study mitochondrial fusion. Unlike other organisms, yeast cells without functional mitochondrial DNA (mtDNA) can be propagated and studied as long as they maintain a mitochondrial compartment and are provided with a fermentable carbon source. When mitochondrial fusion is blocked in yeast, mitochondrial tubules rapidly fragment and division continues unopposed. Under conditions where fusion is compromised in mammalian cells, nearly identical changes in mitochondrial structure have been observed. Thus, these findings indicate that steady state mitochondrial structure in cells is a characteristic and specific indicator of fusion activity. Mounting evidence has pointed to a connection between mitochondrial dynamics and apoptosis in mammalian cells. These studies indicate that in mammalian cells mitochondrial dynamics are more integrated into cellular processes than in yeast cells and have evolved not only to distribute the organelle but also to aid in the regulation of cellular homeostasis. Mitochondrial fusion proteins attenuate apoptosis by inhibiting the release of cytochrome c from mitochondria, in part by controlling cristae structures. Thus, small molecules that inhibit mitochondrial […] may promote apoptosis and potentially act as novel chemotherapeutics and stimulation of apoptosis has become an attractive target of anti-cancer therapies. To identify inhibitors of mitochondrial division, we exploit the growth phenotypes of mitochondrial fusion-defective mutants. The temperature sensitive fusion alleles, such as fzo1-1 and mgm1-5, cause mitochondrial membranes to fragment in cells under non-permissive conditions and cells lose mtDNA, and are unable to grow in the presence of non-fermentable carbon source glycerol. Inhibiting mitochondrial division rescues growth. We have developed and optimized a luminescence cell viability assay in 1536 well format for the identification of inhibitors in the yeast mitochondrial fusion-defective assay.
# The yeast glycerol stocks where kindly supplied by the laboratory of Dr. Jodi Nunnari, University of California, Davis. All yeast glycerol stock solutions were stored in single use aliquots at -80C. The CellTiterGlo luminescence reagent, containing luciferase and luciferin, were purchased from Promega, and the reagents were stored according to manufacturer's instructions. The Buffer components for the YPEG yeast growth medium were purchased from Sigma-Aldrich (St. Louis, MO). YPEG growth medium: 1% (w/v) yeast extract, 2% (w/v) Bacto-peptone, 3% Ethanol, 3% glycerol, 0.4mM Tryptophan, 0.36mM Adenine. qHTS Assay Protocol: 1.#Dispense 2.5 ul yeast growth medium per 1536 well plate. 2.#Transfer 23 nl per well of compound to plate. 3.#Dispense 2.5 ul yeast solution at appropriate seeding density per well. 4.#Incubate for 48 hours at 37C. 5.#Dispense 5 ul of CellTiterGlow solution per well. 6.#Incubate at ambient for 10 minutes. 7.#Read using bio-luminescence protocol on Viewlux.
# Potency is the fitted concentration of half-maximal effect.
SMILES,Potency,growth rescue (activation)
Cc1ccc(C(=O)NC(=S)Nc2ccc3[nH]c(=O)[nH]c3c2)cc1C,inactive,–
NC(=O)C1CCN(Cc2nc3c(Br)cc(Br)cc3c(=O)[nH]2)CC1,inactive,–
CN(c1ccccc1)S(=O)(=O)c1cc(C(=O)Nc2nc3ccccc3[nH]2)ccc1Cl,12.6 µM (active),–
CC1(C)C/C(=C(/C#N)C(N)=O)CCO1,inactive,–
COC(=O)c1cc(S(=O)(=O)NCC2CCN(Cc3ccc(Cl)cc3)CC2)cn1C,inactive,–
COc1ccc(C(=O)N2CC3(C)CC2CC(C)(C)C3)cc1OC (stereo not drawn),inactive,–
COc1cccc(-n2c(=O)c3c(C)c(C(=O)N(C)C)sc3n(CC(=O)NCCc3ccc(OC)c(OC)c3)c2=O)c1,inactive,–
Cc1cc(NC(=O)Nc2c[nH]c(=O)[nH]c2=O)ccc1Br,inactive,–
CCOc1ccc(/C(O)=C2\C(=O)C(=O)N(c3ccc(OC)cc3)C2c2ccccc2[N+](=O)[O-])cc1 (stereo not drawn),inactive,–
CCOc1ccc(-n2nc3ccc(NC(=O)c4ccc(OC)c(Cl)c4)cc3n2)cc1,inactive,–
CCOc1ccc(/C=N/OCC(=O)NCc2cccs2)cc1,inactive,–
COc1ccccc1-n1cnc2cc(C(=O)NCC3CCCO3)ccc21 (stereo not drawn),inactive,–
Cn1c(=O)c2c(n3c4ccccc4nc13)NC(=O)CC2c1cccc(Cl)c1 (stereo not drawn),inactive,–
CCOC(=O)c1cc2c(n(-c3ccc(C)cc3)c1=O)CCCC2=O,inactive,–
COCCCNC(=O)c1ccc(CNS(=O)(=O)c2ccc(NC(C)=O)cc2)cc1,0.631 µM (active),–
CC(=O)Nc1ccc(S(=O)(=O)NCCc2ccccc2)cc1,inactive,–
Cc1ccc(S(=O)(=O)/N=C(/NC(=S)Nc2c(C)n(C)n(-c3ccccc3)c2=O)c2ccccc2)cc1,inactive,–
CC1CN/C(=C\C(=O)c2ccc(Br)cc2)C(=O)N1 (stereo not drawn),12.6 µM (active),–
O=C(CCCCCN1C(=O)c2cccc3cccc(c23)C1=O)NCc1ccco1,inactive,–
CCOC(=O)c1c(CNCc2ccccc2F)c2sc(C)cc2n1C,inactive,–
COC(=O)c1c(NC(=O)c2cccs2)sc2c1CCCC2,14.1 µM (active),–
CC1CCN(c2ccc(-c3ccc(NC(=O)c4ccco4)cc3)nn2)CC1,inactive,–
CCCCCc1ccc(-c2cn(Cc3ccc4ccccc4c3)nn2)cc1,inactive,–
CCCCN(C)CCCNC(=O)c1cc(-c2cccs2)nc2ccccc12,inactive,–
Cn1ncc2c(Nc3cccc4ccccc34)ncnc21,inactive,–
COc1ccc(Nc2ncnc3ccc(Br)cc23)c(OC)c1,inactive,–

SMILES,Potency,growth rescue (activation)
CC(=O)c1cccc(NC(=O)C2CCCN2S(=O)(=O)c2cccc3nsnc23)c1 (stereo not drawn),inactive,–
COc1ccc(-c2c(-c3cc(OC)cc(OC)c3)n(C)c3ccc(-c4ccn[nH]4)cc23)cc1,10 µM (active),–
COc1cc(OC)cc(C(=O)N[C@H](C(=O)Nc2nc3ccccc3[nH]2)C(C)C)c1,inactive,–
CCC(=O)c1ccc(OCC(=O)Nc2ccc(N3CCCCC3)cc2)cc1,inactive,–
COc1ccc(C2CC(=O)Nc3c2c(=O)nc2c(C)cccn32)cc1OC (stereo not drawn),inactive,–
OCC[C@H]1C[C@H](O)[C@@H](O)[C@]2(CCc3ccccc3O2)O1,inactive,–
CSCCC(NS(=O)(=O)c1ccc(C)cc1)C(=O)N1CCCC1 (stereo not drawn),35.5 µM (active),–
COc1cc(C2CC(=O)c3cnc(NC(C)=O)nc3C2)cc(OC)c1OC (stereo not drawn),inactive,–
COc1ccccc1CN1CCCC(N2CCN(c3ccc(F)cc3)CC2)C1 (stereo not drawn),inactive,–
CN(C)S(=O)(=O)c1ccc(C(=O)NCC2(N3CCOCC3)CCCCC2)cc1,inactive,–
CN(C)C(=O)c1ccc(NC(=O)c2ccccc2-c2ccccc2)cc1,inactive,–
Cc1nc2sc(C(=O)c3ccccc3)c(N)c2c2c1CCCC2,14.1 µM (active),–
CSCC(NS(=O)(=O)c1ccc(C)cc1)C(=O)O (stereo not drawn),inactive,–
CC1CC2C3CCC4=CC(=O)C=C[C@]4(C)[C@@]3(F)[C@@H](O)C[C@]2(C)[C@@]1(O)C(=O)CO (stereo partly drawn),inactive,–
Cc1ccc(C(=O)OC(C)CN2CCOCC2)cc1 (stereo not drawn),22.4 µM (active),–
CN(C)c1ccc(C(CNC(=O)c2ccc(F)cc2)c2c[nH]c3ccccc23)cc1 (stereo not drawn),15.8 µM (active),–
COc1ccc(OC)c(C(=O)NC(CC(N)=O)c2ccc(N3CCC(N4CCCCC4)CC3)c([N+](=O)[O-])c2)c1 (stereo not drawn),inactive,–
Cc1ccc(O)c(CNc2nc3ccccc3[nH]2)c1,inactive,–
O=C(N/C(=C\c1ccc([N+](=O)[O-])cc1)C(=O)N1CCCCC1)c1ccco1,inactive,–
CCCC(C)NC(=O)C1CCN(C(=O)C2CC(=O)N(c3ccc(C)cc3)C2)CC1 (stereo not drawn),inactive,–
COC(=O)c1c(C(=O)OC)c2n(c1C)CCS2,inactive,–
Cc1ccc(C(CNC(=O)Nc2cccc(C)c2)N2CCN(C)CC2)cc1 (stereo not drawn),inactive,–
CCOC(=O)C1=C(N)N(c2ccc(C)cc2)C2=C(C(=O)CCC2)C1c1cccs1 (stereo not drawn),20 µM (active),–
COc1ccc(Nc2nc(-c3cccnc3)nc3ccccc23)cn1,inactive,–
CC(C)(C)Cc1nnc(NC(=O)c2cc(-c3ccccc3)nc3ccccc23)s1,inactive,–
COc1ccccc1NC(=O)c1cc(S(=O)(=O)NCCc2ccccc2)ccc1F,inactive,–

SMILES,Potency,growth rescue (activation)
CCc1ccc(Nc2ncc3c(n2)CC(c2ccco2)CC3=O)cc1 (stereo not drawn),11.2 µM (active),–
COc1cc(OC)cc(-c2c(-c3ccc(F)cc3)c3cc(-c4ccc5cc[nH]c5c4)ccc3n2C)c1,inactive,–
COc1cc(C2NC(=O)NC(c3ccccc3)=C2C(C)=O)c(Br)cc1OCC(N)=O (stereo not drawn),inactive,–
Cc1cccc(C(=O)Nc2ccc(-c3nc4ncccc4o3)cc2C)c1,inactive,–
Cc1c(S(=O)(=O)N2CC(C)CC(C)C2)c(=O)n(C)c(=O)n1C (stereo not drawn),inactive,–
C=CC1(C)CC(=O)C2(O)C(C)(O1)C(OC(C)=O)C(O)C1C(C)(C)CCC(O)C12C (stereo not drawn),inactive,–
O=C(C1CCCN(S(=O)(=O)c2ccccc2)C1)N1CCN(c2ccc(F)cc2)CC1 (stereo not drawn),3.98 µM (active),–
O=C(NCCCCCCCCCNC(=O)C(F)(F)F)C(F)(F)F,inactive,–
COc1cc2ccccc2cc1C(=O)Nc1ccccc1C,inactive,–
CCC1=Nc2cc(C(=O)NCCN3CCCC3)ccc2Sc2ccc(C)cc21,inactive,–
Cc1csc(=Nc2ccccc2)n1CCO,inactive,–
CC(C)Nc1ncnc2c1nnn2Cc1ccccc1,inactive,–
COc1ccc(/C=C/c2c(-c3cccc(C)c3)oc3ccc(-c4ccc5c(c4)OCO5)cc23)cc1,inactive,–
Cc1cc(-c2nnc(CCC(=O)NC(c3ccccc3)c3ccccc3)o2)no1,inactive,–
C=CCNC(=O)CCCC(=O)NCC=C,inactive,–
O=C1c2cccc3cccc(c23)C(=O)N1CCCCCc1n[nH]c(=S)o1,inactive,–
CCCC[C@]12Cc3cc(OC)c(OC)cc3C(O1)C1=C(CC3(CCCCC3)OC1=O)O2,–,-0.167% [at 9.22 µM] (inactive)
Cc1c(C(=O)N2CCCc3ccccc32)sc2nc(-c3ccccc3)cn12,inactive,–
COc1cc(OC)cc(-c2c(-c3cccs3)c3cc(-c4ccc(OC)nc4)ccc3n2C)c1,inactive,–
Cc1ccc(NC(=O)CSc2sc3c(O)cc(=O)[nH]c3c2C#N)cc1C,inactive,–
O=C(c1ccc(C(F)(F)F)cc1)C1CCCN(C(=O)c2csnn2)C1 (stereo not drawn),inactive,–
Cc1cc(C(=O)Nc2nnc(C3CC3)s2)c(C)s1,inactive,–
Cc1csc(OCC(=O)Nc2ccc(C)c(C)c2)n1,inactive,–
COc1ccc(OCCNS(=O)(=O)Cc2ccccc2)cc1,inactive,–
CC(CN1CCOCC1)OC(=O)c1ccc(Cl)cc1Cl (stereo not drawn),inactive,–
Clc1ccc(C2[C@H]3CN(CC4CCCCC4)[C@H](c4ccccc4)C34CC2(c2cccnc2)C4)cn1 (stereo partly drawn),inactive,–

SMILES,Potency,growth rescue (activation)
CCCN1CCN(C(=O)Cn2ncc3ccccc32)CC1,inactive,–
C=CCn1c(CCNC(=O)c2ccccc2F)nnc1SCC(=O)Nc1ccc(OC)cc1,inactive,–
O=C(Nc1ccccc1-c1ccccc1)c1ccccc1[N+](=O)[O-],inactive,–
NC(N)=Nc1nc2ccc(Br)cc2c(=O)[nH]1,inactive,–
CCN(CC)c1ccc(NC(=O)CN2CCN(CC(=O)Nc3ccc(Cl)cc3)CC2)cc1,inactive,–
CCCC1=Nc2cc(C(=O)NCc3ccco3)ccc2Sc2ccccc21,31.6 µM (active),–
CCc1nccn1CCC(=O)N1CCCC(N2CCN(c3ccccc3F)CC2)C1 (stereo not drawn),inactive,–
Nc1ncnc2c1c(I)cn2[C@@H]1C[C@H](N)[C@@H](O)[C@H]1O,inactive,–
O=S(=O)(Nc1ccc2nc(N3CCOCC3)sc2c1)c1ccccc1,inactive,–
O=C(Nc1nnc(-c2ccccc2)o1)c1cc(-c2cccs2)nc2ccccc12,12.6 µM (active),–
CCCS(=O)(=O)N1CCCC(C(=O)N2CCN(c3ccccc3)CC2)C1 (stereo not drawn),inactive,–
COc1cc2c(cc1OC)/C(=C/C(=O)c1ccc(NC(C)=O)cc1)NCC2,inactive,–
O=C(COC(=O)c1ccccc1Cl)NC1CCCCCCC1,inactive,–
CC1(C)Cc2ccccc2/C(=C/C(=O)c2ccccc2)N1,inactive,–
O=C(c1ccc(CSc2ccccc2)cc1)N1CCCCCC1,10 µM (active),–
N#Cc1nc(Cc2cccc3ccccc23)oc1NCc1ccc2c(c1)OCO2,11.2 µM (active),–
O=C(C(NS(=O)(=O)c1cccc2nsnc12)c1ccccc1)N1CCN(c2ccccc2)CC1 (stereo not drawn),17.8 µM (active),–
NS(=O)(=O)c1cccc(NC(=O)CSc2nc3ccccc3n2-c2ccccc2)c1,inactive,–
c1n[nH]c(NCc2ccc3c(c2)OCO3)n1,inactive,–
CCCC(C)C(=O)OCC(=O)Nc1c(Br)cc(C)cc1Br (stereo not drawn),inactive,–
C[C@H](NC(=O)C1CC(=O)N(c2ccc3c(c2)OCCO3)C1)C(=O)N1CCC(C(=O)O)CC1 (stereo partly drawn),inactive,–
O=C(CN1CCSCC1)N/N=C/c1ccc(F)cc1,inactive,–
CCc1ccc(N(C(=O)c2csnn2)C(C(=O)NC2CCCCC2)c2cccnc2)cc1 (stereo not drawn),inactive,–
Cc1ccc(SCCC(=O)OCC(=O)Nc2ncc(Cl)cc2Cl)cc1,inactive,–
O=C(c1ccc(S(=O)(=O)c2ccccc2)cc1)N1CCCCCC1,inactive,–

# — PubChem BioAssay AID485298 (National Center for Advancing Translational Sciences (NCATS), 2010)
